# Assay results published in PubChem BioAssay (NCI).
# About 83,000 compounds went through this panel and 20% of them were active in at least one assay; those are over-represented in the sample as a whole.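 A percent growth of 40 corresponds to 60% growth inhibition; 0 means no net growth; -100 means all cells died. Active threshold: below 10.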 Unmarked numbers belong to inactive results. Active and inactive are the calls of the source.
# Legend:
# Test in all cases: NCI-60 one-dose screen, 48 h (100 = growth as untreated, 0 = no growth, -100 = all killed)
# Conditions in all cases: 10 µM
# NCI-H23 lung = system: NCI-H23 lung
# NCI-H226 lung = system: NCI-H226 lung
# NCI-H460 lung = system: NCI-H460 lung
# NCI-H522 lung = system: NCI-H522 lung
# A549/ATCC NSCLC = system: A549/ATCC NSCLC
# 786-0 renal = system: 786-0 renal
# COLO 205 colon = system: COLO 205 colon
# HOP-92 NSCLC = system: HOP-92 NSCLC
# NCI-H322M lung = system: NCI-H322M lung
# HOP-62 NSCLC = system: HOP-62 NSCLC
Structure (SMILES),growth (NCI-H23 lung),growth (NCI-H226 lung),growth (NCI-H460 lung),growth (NCI-H522 lung),growth (A549/ATCC NSCLC),growth (786-0 renal),growth (COLO 205 colon),growth (HOP-92 NSCLC),growth (NCI-H322M lung) [%],growth (HOP-62 NSCLC) [%]
c1cncc(-c2csc(-c3c[nH]c4ccccc34)n2)c1,84.4%,84.1%,97%,73.5%,78.8%,103%,94.9%,–,–,–
Fc1ccc2[nH]cc(-c3nc(-c4ccsc4)cs3)c2c1,83.6%,78.5%,121%,79.2%,80%,109%,101%,–,–,–
CCn1c(CSc2nc3ccccc3c(=O)n2CCc2ccccc2)n[nH]c1=S,65.6%,78.1%,96.5%,-5% (active),84.6%,81.7%,105%,–,–,–
COc1ccc(-c2cc(-c3cc(OC)ccc3OC)nc(N)c2C#N)cc1,68.8%,63.7%,52.5%,23.6%,62.6%,66.2%,57.1%,–,–,–
COc1ccc2nc(Cl)c(Cn3nnc(Cc4ccccc4)n3)cc2c1,32.5%,39%,40%,38%,31.5%,47.5%,24.9%,–,–,–
CCCCC(CC)CN=C(N)NC(N)=NCCCCCCN=C(N)NC(N)=NCC(CC)CCCC (stereo not given),-80% (active),-63.1% (active),-71.3% (active),–,-87.1% (active),-31.2% (active),-79.8% (active),-53.9% (active),–,–
O=C(Nc1ccc(OS(=O)(=O)c2ccccc2)cc1)C1CCCCC1,88%,87%,99.8%,75.4%,90.5%,89.9%,97%,–,–,–
CC(=O)[C@@]12O[C@](C)(c3ccccc3)O[C@@H]1CC1C3CCC4=CC(=O)CC[C@]4(C)C3CC[C@@]12C (stereo not given in full),54.4%,78.5%,68.4%,–,70.7%,67.9%,81.7%,76.2%,–,–
COc1nc2c(c(=O)n1C)CN(c1ccccc1)C(=O)C(C)N2 (stereo not given),95.7%,95.6%,104%,84.6%,99.2%,97.5%,115%,–,–,–
COc1cc(-c2nn(-c3cccc(NC(=O)NCCNS(=O)(=O)c4ccc(Cl)cc4)c3)cc2-c2ccncc2)ccc1Cl,12.4%,27.3%,1.86% (active),7.66% (active),13.3%,6.74% (active),-64.2% (active),–,–,–
Cc1cn(-c2cccc(NC(=O)c3ccc(C)c(Nc4nccc(-c5cccnc5)n4)c3)c2)cn1,32.2%,-43% (active),-13% (active),-17.7% (active),10.7%,-52.2% (active),11%,–,–,–
CCOC(=O)c1sc2ncnc(Nc3ccc4c(cnn4C(=O)Nc4ccc(C)c(Cl)c4)c3)c2c1C,91.4%,87.6%,114%,68.8%,72.7%,89.6%,110%,–,–,–
O=C1c2c(c3c4ccccc4n(CCCCCCN4CCOCC4)c3c3[nH]c4ccccc4c23)C(=O)N1O,81.5%,66.7%,72.2%,67.3%,81.1%,5.72% (active),36%,–,–,–
Nc1ccc(-c2cccs2)cc1NC(=O)c1ccc(CCCC(=O)Nc2ccc(C3CC3N)cc2)cc1 (stereo not given),86.3%,108%,38%,53.6%,72.1%,-48% (active),73.9%,–,–,–
COc1ccc([C@H]2[C@H](C(=O)Nc3cccnc3)c3ccccc3C(=O)N2c2ccccc2)cc1,90.5%,95.9%,91.4%,82.4%,87.8%,91.2%,63.2%,–,–,–
CN1CCc2c(sc3nc4n(-c5ccc(Cl)cc5)c(=O)[nH]n4c(=O)c23)C1,97.4%,94.7%,–,77.9%,74.7%,84.8%,108%,–,–,–
COc1cc(C2CC(c3ccc4c(c3)OCO4)=NN2c2ccccc2)cc(OC)c1OC (stereo not given),93.9%,102%,103%,73.4%,98.5%,95.9%,86.8%,–,–,–
OCC1OC2C(NC(=S)N2c2ccccc2)C(O)C1O (stereo not given),102%,95.5%,105%,104%,93.9%,110%,105%,–,–,–
Fc1ccc(C(c2ccc(F)cc2)C(Cl)Cl)cc1,100%,105%,–,93.8%,102%,95.7%,108%,75.8%,–,–
C=C/C(C)=C/C[C@]1(C)[C@H](C)[C@@H](OC(=O)CCC)[C@H](O)[C@@]23C(=C[C@H](OC)C[C@@H]12)[C@@H](OC(=O)CCC)O[C@H]3OC(C)=O,-15.9% (active),-52.9% (active),2.97% (active),-80.9% (active),12.5%,-79.9% (active),-53.3% (active),–,–,–
Cc1c(C(N)=O)sc2c1c(=O)n(Cc1ccccc1)c1nnc(-c3ccc(Br)cc3)n21,39%,26.6%,4.4% (active),47.9%,10.1%,-15.5% (active),16.8%,–,–,–
O=C(c1ccccc1)N(C(=O)c1ccccc1)N1CCCC1,96.4%,92.7%,106%,–,–,110%,–,–,–,–
CC(C)[N+]1(C)C2CC[C@@H]1CC(OC(=O)C(CO)c1ccccc1)C2 (stereo not given in full),92%,103%,108%,–,92.3%,103%,113%,–,–,–
O=C(CCCNC(=O)c1nc(-c2ccccc2)n(-c2ccccc2)n1)NO,101%,85.6%,–,75.4%,71.7%,92.3%,109%,–,–,–
N#Cc1c(-c2ccc(Cl)cc2)cc(-c2cc(O)ccc2O)nc1N,11.2%,94.8%,5.46% (active),-8.49% (active),40%,-4.38% (active),97.5%,–,–,–
O=c1[nH]c(=O)n(C2C[C@H](O)[C@@H](CO)O2)cc1C(F)(F)F (stereo not given in full),98.1%,107%,113%,–,102%,101%,113%,–,–,–
CCCCCCCCCCCCCCCCCC[n+]1ccc2c(C)c3c(c(C)c2c1)c1cc(O)ccc1n3CC,4.06% (active),58%,6.93% (active),29.2%,13.9%,5.53% (active),-46.6% (active),–,–,–

Structure (SMILES),growth (NCI-H23 lung),growth (NCI-H226 lung),growth (NCI-H460 lung),growth (NCI-H522 lung),growth (A549/ATCC NSCLC),growth (786-0 renal),growth (COLO 205 colon),growth (HOP-92 NSCLC),growth (NCI-H322M lung) [%],growth (HOP-62 NSCLC) [%]
Cc1ccccc1N1C(=O)c2cc(S(N)(=O)=O)c(Cl)cc2NC1C (stereo not given),101%,112%,111%,–,100%,99.6%,118%,–,–,–
CNC(=O)c1c(I)c(NC(C)=O)c(I)c(C(=O)O)c1I,97.5%,98.8%,109%,–,105%,127%,118%,–,–,–
CN(C)CCCN1c2ccccc2CCc2ccc(Cl)cc21,71.2%,85.7%,79.4%,–,72.4%,71.3%,-11.9% (active),–,–,–
Nc1nc(-c2cccnc2)nc2c1sc(=S)n2-c1ccccc1,103%,95.8%,97.2%,83.4%,76.2%,98.7%,108%,–,–,–
CCOC(=O)c1sc2ncnc(Nc3ccc4c(cnn4C(=O)Nc4ccccc4)c3)c2c1C,60.6%,109%,49.2%,64.5%,56.7%,-2.26% (active),70.1%,–,–,–
COc1cc(CNC(=O)C2CSC3(C)c4ccccc4C(=O)N23)cc(OC)c1OC (stereo not given),96.9%,–,106%,68.8%,83.1%,102%,105%,–,99.7,90.1
O=C1Cc2cc(CCN3CCN(c4nsc5ccccc45)CC3)c(Cl)cc2N1,102%,99.5%,103%,–,95.4%,106%,109%,–,–,–
O=S(=O)(NCCCNc1nccc(-c2cn(-c3ccccc3)nc2-c2ccc(Cl)c(O)c2)n1)c1ccccc1,78.5%,76.3%,46.3%,65.6%,37.3%,68%,69.4%,–,–,–
CCCCCC(=O)O[C@]1(C(C)=O)CCC2C3CCC4=CC(=O)CC[C@]4(C)C3CC[C@@]21C (stereo not given in full),22.1%,52.7%,15.2%,–,27.9%,40.3%,13.3%,–,–,–
COc1ccc(/C=C2\CCCC3C2=Nc2ccccc2NC3c2ccc(OC)cc2)cc1 (stereo not given),78.7%,94.9%,94.8%,6.67% (active),88.5%,101%,116%,–,–,–
Clc1nc2ccccc2cc1Cn1nnc(Cc2ccccc2)n1,45.6%,58.2%,74.3%,42.1%,53.9%,72.9%,82.7%,–,–,–
c1cnc2[nH]cc(-c3nc(-c4ccsc4)cs3)c2c1,80.2%,74.4%,109%,79.4%,84.7%,107%,117%,–,–,–
COc1ccc(C(=O)CSc2nc(-c3cc(OC)ccc3OC)cc(-c3ccc(OC)cc3)c2C#N)cc1,91.6%,88.4%,127%,81.6%,78.6%,94.4%,98.8%,–,–,–
CS(=O)(=O)c1nccc(-c2c(-c3cccc(OCc4ccc(F)cc4)c3)nc3sccn23)n1,53%,55.5%,98.8%,24.4%,104%,79.5%,91.2%,–,–,–
CN1C(C(=O)Nc2ccccn2)=C(O)c2sc(Cl)cc2S1(=O)=O,99.6%,106%,99.9%,–,99.9%,104%,105%,–,–,–
CN1CCc2c(sc3nc4n(-c5ccc(Cl)cc5)cnn4c(=O)c23)C1,91.8%,92.2%,124%,94.1%,88.2%,96.4%,97.7%,–,–,–
CCCN1CN2C(=O)N3CN(CCC)CN4C(=S)N(C1)C2C34 (stereo not given),100%,–,112%,91.7%,102%,93.2%,114%,101%,87.6,84.7
Cn1c2ccccc2c2c3[nH][nH]c(=O)c3c3c4ccccc4[nH]c3c21,19.2%,65.8%,-28.2% (active),4.72% (active),56.9%,23%,59%,–,–,–
C=C(NC(=O)C(=C)NC(=O)c1csc(C2=NC3c4csc(n4)C4NC(=O)c5csc(n5)C(C(C)(O)C(C)O)NC(=O)C5CSC(=N5)C(=CC)NC(=O)C(C(C)O)NC(=O)c5csc(n5)C3(CC2)NC(=O)C(C)NC(=O)C(=C)NC(=O)C(C)NC(=O)C(C(C)CC)NC2C=Cc3c(C(C)O)cc(nc3C2O)C(=O)OC4C)n1)C(N)=O (stereo not given),43.2%,-59.6% (active),66.2%,–,72.2%,8.49% (active),-14.3% (active),–,–,–
C[C@@H](O)[C@H]1C(=O)N2C(C(=O)O)=C(SC3CN[C@H](C(=O)N(C)C)C3)[C@H](C)[C@H]12 (stereo not given in full),97.2%,99.2%,102%,–,96.6%,103%,113%,–,–,–
OC[C@H]1OC([S-])[C@H](O)[C@@H](O)[C@@H]1O.[Au+] (stereo not given in full),77.2%,103%,110%,–,95.7%,87.3%,114%,–,–,–
CCNc1nc(C(F)(F)F)nc2c1sc(=S)n2-c1ccccc1,93.4%,88.5%,100%,70.4%,74.4%,101%,106%,–,–,–
O=C(Nc1ccccc1)Nc1ncnc2c1ncn2-c1ccccc1,90.9%,59.1%,7.9% (active),74.4%,44.5%,12.1%,86.1%,–,–,–
Cc1ccc(-n2c(C)nn3c(=O)c4c5c(sc4nc23)CN(C)CC5)cc1,97.4%,98.3%,109%,71.5%,73.7%,86.3%,103%,–,–,–
Cc1c2cnccc2c(C)c2c1c1cc(O)ccc1n2C(C)C,0.21% (active),79.3%,-10% (active),-9.59% (active),7.74% (active),5.57% (active),17.9%,–,–,–
CCn1c2ccc(O)cc2c2c(C)c3c[n+](C)ccc3c(C)c21,19.2%,26.1%,7.28% (active),-0.0478% (active),37.5%,13.7%,43.6%,–,–,–
CCCCCCCCCCCC[n+]1c(C)cc(N)c2ccccc21,-36.8% (active),11.1%,–,-29.7% (active),57%,0.277% (active),-66.7% (active),-6.03% (active),–,–
